In the library only some 13% were active in any assay of this set; here they are far more common.
HCV inhibitor: blocks hepatitis C virus. Huh7.5.1 HCVcc-Cre infection, luciferase reporter, 44 h. Potency, µM (doses to about 41.8 µM), hits mostly inhibitors. 3.4% of 340,000 active. AID 651820; active = well fitted inhibition curve with a large enough effect; inconclusive = small, poorly fitted or top-dose-only effect, or another doubt; inactive = no such curve, though single readings can be large or run the other way
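1,000 cells/well; 4 h culture; + compound; + HCVcc-Cre (~0.5 moi); 44 h; luciferase substrate, RT 15 min; read 15 sec.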
Shiga toxin inh: inhibitors of Shiga toxin in Vero cells; Vero cells, Shiga toxin protein synthesis inhibition reporter; 9.2% of 290,000 active; inhibition, % at 38.7 µM; AID 2315; in the data active = inhibition mostly above about 28%, no sharp cut-off; inactive = mostly below about 43%
Lassa entry inh: blocks Lassa virus binding to or entry into cells | Lassa virus pseudotype entry inhibition, cell reporter | Potency, µM (doses to about 37.9 µM), actives largely listed as inhibitors | 1.2% of 300,000 active; calls by dose curve; tested in HEK293 cells; note: nearly all actives have a fitted effect of over 50% in size
FMDV antiviral: blocks foot and mouth disease virus | Potency, µM (top dose mostly 57.9 µM), hits mostly inhibitors | AID 1159524 | FMDV antiviral cell-based qHTS | 1.2% of 410,000 active; calls by dose curve; tested in HEK293T cells; note: read-out not given here; nearly all actives have a fitted effect of over 45% in size
CHX counter: counter-screen hit for Shiga toxin inhibitors, cycloheximide; cell reporter, cycloheximide protein synthesis inhibition counterscreen; max response, %; 12% of 300,000 active; in the data active = max response mostly above about 13%, no sharp cut-off; inactive = mostly below about 14%; note: read at 38.3 µM for the half of the compounds with a filed dose
MARV entry inh: Marburg virus entry inhibition; Marburg virus pseudotyped entry inhibition, cell reporter; Potency, µM (titrated, usually from 37.8 µM), usual class: inhibitors; 1.8% of 300,000 active; calls by dose curve; tested in HEK293 cells
Of the large screens only hits and unclear results are named; the others gave an inactive call.

CC(C)Cn1c(SC(C)C(=O)Nc2ccc3c(c2)OCCO3)nc2ccccc2c1=O (configuration not stated)	Lassa entry inh 12µM, MARV entry inh inconclusive (no result: FMDV antiviral)
O=C(NCc1ccco1)c1ccc(Cn2c(SCc3ccccc3F)nc3cccnc32)cc1	none (no result: HCV inhibitor, Shiga toxin inh, CHX counter, MARV entry inh)
CN(Cc1c(F)cccc1Cl)C(=O)CNC(=O)c1cccs1	Shiga toxin inh 94, CHX counter 39 (no result: Lassa entry inh, MARV entry inh)
CC(C)OC(=O)Nc1ccc(-c2ccc(NC(=O)OC(C)C)cc2Cl)c(Cl)c1	none (no result: Lassa entry inh, MARV entry inh)
COc1ccc(CCNC(=O)Cc2cccs2)cc1OC	none
COc1cc(C(=O)NCCCOC(C)C)ccc1OC1CCN(C(C)=O)CC1	none (no result: Lassa entry inh, MARV entry inh)
COc1c(C)cccc1C(=O)Nc1ccc(N2CCOCC2)c(Cl)c1	Shiga toxin inh 121, Lassa entry inh inconclusive, CHX counter 89, MARV entry inh inconclusive
O=C(CSc1nc2ccccc2c(=O)n1CCCO)Nc1ccc2c(c1)OCCO2	none (no result: Shiga toxin inh, CHX counter)
NC(N)=NC1=NC(=O)C(Cc2ccccc2)S1 (configuration not stated)	CHX counter 19 (no result: Lassa entry inh, MARV entry inh)
CC1(C(=O)N2CCN(Cc3ccccc3Cl)CC2)CC1(Cl)Cl (configuration not stated)	Shiga toxin inh 120.0, CHX counter 19.7 (no result: Lassa entry inh, MARV entry inh)
O=C(NCC1CCCO1)c1ccc(NS(=O)(=O)c2cccs2)cc1 (configuration not stated)	none (no result: Lassa entry inh, MARV entry inh)
CC(=O)Oc1cccc2c1C(=O)c1c(OC(C)=O)cc(C(=O)O)cc1C2=O	HCV inhibitor 7.1µM, FMDV antiviral inconclusive
Cc1cc(C(=O)NC2CCCCC2)on1	none (no result: Lassa entry inh, MARV entry inh)
CSCc1ccc(C(=O)NCCSc2ccc(Br)cc2)cc1	Shiga toxin inh 102.5, CHX counter 55.4, MARV entry inh inconclusive
COc1ccc(C(CC(=O)Nc2cc(Cl)c(OC)cc2OC)N2Cc3ccccc3C2=O)cc1 (configuration not stated)	none (no result: HCV inhibitor, Shiga toxin inh, CHX counter, MARV entry inh)
O=C(Nc1ccc2ccccc2n1)C1CCCCC1	CHX counter 73, MARV entry inh inconclusive
O=C(O)c1occc1CSc1ccccc1	none
O=C(Nc1ccc(Cl)cn1)c1cccc(F)c1	HCV inhibitor inconclusive, Shiga toxin inh 121, CHX counter 32, MARV entry inh inconclusive
Cc1c(C(=O)Nc2ccc(Nc3ccccc3)cc2)cccc1[N+](=O)[O-]	HCV inhibitor inconclusive, FMDV antiviral inconclusive (no result: Lassa entry inh, MARV entry inh)
COc1ccc(C=C2CCc3ccccc3C2=O)cc1	none (no result: HCV inhibitor, Shiga toxin inh, Lassa entry inh, CHX counter, MARV entry inh)
Cc1nnc(SCC(=O)NC2CCC(C)CC2)s1 (configuration not stated)	MARV entry inh inconclusive (no result: Shiga toxin inh, CHX counter)
O=C(CN1CCCCC1)N1CCN(C(=O)CN2CCCCC2)CC1	none (no result: HCV inhibitor, Lassa entry inh, FMDV antiviral)
Cc1csc(NC(=O)c2cccc(C)c2C)n1	CHX counter 38, MARV entry inh inconclusive
COc1cccc(CN(C)C(=O)c2cc(COc3c(F)cccc3F)on2)c1	CHX counter 22
O=C(Cn1ncc(Cl)c(Cl)c1=O)NC1CCCCC1	HCV inhibitor 2.82µM, FMDV antiviral 35.5µM (no result: Shiga toxin inh, Lassa entry inh, CHX counter, MARV entry inh)
c1ccc(-c2ccccc2OCCn2cncn2)cc1	none
O=C(COC(=O)CCc1c[nH]c(=O)[nH]1)Nc1cccc(Cl)c1	none
C=CCOc1ccc(/C=C/C(=O)OCc2csc(CC(=O)Nc3ccccc3C)n2)cc1	MARV entry inh inconclusive (no result: Shiga toxin inh, CHX counter)
C/C(=N\NC(=S)Nc1ccccc1C)c1ccc(O)cc1	CHX counter 13
CCOc1ccc(-c2c(=O)n(OCc3ccccn3)c3ccccc3[n+]2[O-])cc1	Shiga toxin inh 50
COc1ccc(N(C(=O)c2cccc(OC)c2OC)C2C=CS(=O)(=O)C2)c(OC)c1 (configuration not stated)	none
COc1ccc(-c2nnc3sc(COc4ccccc4)nn23)cc1	none
COC(=O)C1=CO[C@@H](O)C2C(CO)=CCC12 (some centres not stated)	FMDV antiviral inconclusive (no result: Shiga toxin inh, Lassa entry inh, CHX counter, MARV entry inh)
COc1cc(C(=O)ONC(=O)c2ccc(OC(F)F)cc2)cc(OC)c1OC	Lassa entry inh 9.2µM, MARV entry inh inconclusive
O=C(NCc1ccco1)C1Cc2c(-c3cccc(F)c3)ccnc2O1 (configuration not stated)	none (no result: HCV inhibitor, Shiga toxin inh, Lassa entry inh, CHX counter, MARV entry inh)
Cc1nc2n(c(=O)c1CCN1CCC(c3noc4cc(F)ccc34)CC1)CCCC2	HCV inhibitor inconclusive, MARV entry inh 11.2µM (no result: Lassa entry inh)
COc1ccc(CN=C2NC(=O)CC(C(=O)Nc3ccc(F)cc3)S2)cc1 (configuration not stated)	none
Cc1ccc(-c2noc(-c3ccoc3C)n2)cc1	Shiga toxin inh 83.3, Lassa entry inh inconclusive, CHX counter 49.4, MARV entry inh inconclusive
O=C(CCCc1ccccc1)Nc1ccccn1	Shiga toxin inh 74.1, CHX counter 19.0
CC(=O)NNC(=O)CCn1nnc2ccccc21	Lassa entry inh inconclusive
COc1ccc(N2CCN(C(=O)c3cccc(S(=O)(=O)N4CCc5ccccc54)c3)CC2)cc1	HCV inhibitor inconclusive, Lassa entry inh inconclusive, MARV entry inh inconclusive (no result: Shiga toxin inh, CHX counter)
Cc1ccc(Cl)cc1-c1cc(C(=O)N2CCc3ccccc3C2)[nH]n1	none (no result: HCV inhibitor, Shiga toxin inh, Lassa entry inh, CHX counter, MARV entry inh)
COc1cccc(C=Nc2ccc3c(c2)OCCO3)c1O	Shiga toxin inh 107, CHX counter 75
Cc1cc(O)cc2c(=O)c3ccccc3sc12	HCV inhibitor inconclusive, Shiga toxin inh 131, CHX counter 42
Cc1ccc(C(=O)CSc2nnc3c4ccccc4nc(C(C)(C)C)n23)cc1	HCV inhibitor inconclusive, Lassa entry inh inconclusive, MARV entry inh 6.31µM
Cc1csc(NC(=O)c2ccc3nc[nH]c3c2)n1	Lassa entry inh inconclusive, CHX counter 52, MARV entry inh inconclusive
Fc1ccc(C[n+]2c(-c3ccccc3)cc(-c3ccccc3)cc2-c2ccccc2)cc1	HCV inhibitor 10µM (no result: Shiga toxin inh, Lassa entry inh, CHX counter, MARV entry inh)
CC(C)(c1ccccc1)c1ccc(OCC(O)CN2CCCC2)cc1 (configuration not stated)	HCV inhibitor inconclusive, Lassa entry inh inconclusive, MARV entry inh 2.82µM
O=C(OCC(=O)N1CCOCC1)c1ccccc1SCC(=O)N1CCCC1	none
CCCn1c(-c2ccc(F)cc2)cnc1SCC(=O)O	HCV inhibitor inconclusive
CN(C(=O)COC(=O)Cc1c[nH]c2ccccc12)c1c(N)n(Cc2ccccc2)c(=O)[nH]c1=O	none (no result: Shiga toxin inh, Lassa entry inh, CHX counter, MARV entry inh)
CNc1nc(SCc2ccc(C)cc2)nc2c1CCCC2	HCV inhibitor inconclusive, Shiga toxin inh 54.6, CHX counter 36.7, MARV entry inh inconclusive
COc1cccc(C(=O)NCCSCc2ccccc2Cl)c1	HCV inhibitor inconclusive, CHX counter 13 (no result: Lassa entry inh, MARV entry inh)
Cc1nc2ccc(Cl)cc2nc(C)/c1=N\O	Lassa entry inh inconclusive, CHX counter 28
Cc1ccn2cc(CNC(=O)c3ccc(Br)o3)nc2c1	none (no result: Lassa entry inh, MARV entry inh)
COc1ccc(-c2cc(C(F)(F)F)nc(N3CCOCC3)n2)cc1OC	HCV inhibitor 3.2µM
Cc1cccc(/C(N)=N/OC(=O)c2ccncc2)c1	Shiga toxin inh 68.3, Lassa entry inh inconclusive, CHX counter 45.6
C=CCc1c(C)nc(-c2ccccc2)nc1N/N=C(\C)c1ccccc1	CHX counter 12
Cc1ccc(S(=O)(=O)Oc2ccccc2/C=C2\SC(=O)NC2=O)cc1	Lassa entry inh inconclusive
CCC(=O)Nc1sc2c(c1C(N)=O)CCN(Cc1ccccc1)C2	Shiga toxin inh 24, FMDV antiviral inconclusive, CHX counter 13 (no result: Lassa entry inh, MARV entry inh)
CCOC(=O)c1c(-c2ccccc2)cn2ccccc12	HCV inhibitor inconclusive
Cc1c(NC(=O)OCCSc2nc(N(C)C)nc(N(C)C)n2)sc(=S)n1C	HCV inhibitor 14.1µM (no result: FMDV antiviral)
O=C(CC1C(=O)NCCN1Cc1ccc(-c2ccccc2)cc1)NCCCn1cccn1 (configuration not stated)	none (no result: Lassa entry inh, MARV entry inh)
Cc1ccc(C2C=NN(c3ccccc3)C2=O)cc1 (configuration not stated)	Shiga toxin inh 29, CHX counter 18 (no result: Lassa entry inh, MARV entry inh)

High-throughput results: PubChem, National Center for Advancing Translational Sciences (NCATS)
